This passage reports Potency and outcome results from PubChem BioAssay (NCATS).

Molecules are shown by their SMILES. Values joined by “and” are separate entries in the source; they are usually repeats but may differ in a detail not shown here. Equal entries are not always repeated. Values without a mark were called inactive. Results filed as inconclusive are left out. Active and inactive are the calls of the source. Unless noted, calls follow the shape of the dose curve; as a rule, active = well fitted curve in the direction sought with a large enough effect; inconclusive = small, poorly fitted or top-dose-only effect, or another doubt; inactive = no such curve, though single readings can be large; an effect the other way counts as inactive or inconclusive.

The target in experiment [1] is Calcium and integrin-binding protein 1 (Homo sapiens) (UniProt Q99828). Nature of the experiment: Primary qHTS for Identification of Calcium Integrin Binding Protein 1 (CIB1) Competitor (AID 1508620).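 Also: GST tagged CIB1 binding a fluorescein labelled alphaIIb integrin peptide tracer; top concentration of the series differs between compounds.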 A digest of the protocol:
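Fluorescence polarization competition: CIB1-GST (1 uM final) preincubated with compound 15 min at room temperature, then FITC-labeled alphaIIb peptide (100 nM final) added for another 15 min. Polarization read at Ex 480/Em 540.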
For orientation: qHTS replaces the single test concentration by a dilution series.

Experiment [2] in a line: Primary qHTS for inhibitors of La Crosse Virus (LACV) - induced cell death in SH-SY5Y cells (AID 1508616).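 Also: top concentration of the series differs between compounds; higher means more rescue of cells from virus-induced death.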 In short, it runs like this:
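Readout was luminescence from ATPLite 1step added after a 6-day LACV infection (0.01 MOI) of SH-SY5Y cells that had received pin-transferred compound 24 hr after seeding.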

A short description of experiment [3]: Primary qHTS for small molecule stabilizers of the endoplasmic reticulum resident proteome: Secreted ER Calcium Modulated Protein (SERCaMP) assay (AID 1508630). Also: potency is read from the fitted curve at half-maximal effect. In short, it runs like this: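 GLuc-SERCaMP-expressing SH-SY5Y cells, pretreated 16 h with compound, are challenged with thapsigargin to empty ER calcium stores; after 4 h, coelenterazine is added directly to the medium and luminescence is imaged.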

A short description of experiment [4]: A High-Content qHTS Against Drug Library for the Identification of Small Molecules that Inhibit DYT1 Early Onset Primary Dystonia-Associated Cell Pathology (AID 1645839; calls by dose curve; also: series mostly up to about 46 µM). In short, it runs like this:
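Readout: %pathology, the punctate EGFP-TorsinA distribution from imaging, as the primary channel and cell count as the toxicity counterscreen. HEK293 Flp-In cells expressing delE TorsinA were induced with tetracycline and treated with compound for 48 h.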

Experiment [5] deals with Cytochrome P450 2D6 (Homo sapiens) (UniProt P10635). Nature of the experiment: Cytochrome P450 family 2 subfamily D member 6 (CYP2D6) small molecule antagonists: luciferase biochemical (cell-free) qHTS assay (AID 1645840; active = well fitted curve in the direction sought with a large enough effect in the repeat runs; an effect the other way counts as inactive or inconclusive; also: nearly all actives have a fitted effect of over 55% in size; also: potency is read from the fitted curve at half-maximal effect). A digest of the protocol: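 P450-Glo luminescent screen: recombinant CYP2D6 enzyme–proluciferin substrate mix preincubated with compound 10 min at room temperature, then NADPH regeneration added for 1 h at room temperature. Detection reagent added for 20 min; luciferin light read as relative luminescence units.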

Experiment [6] has as its target Cytochrome P450 2C9 (Homo sapiens) (UniProt P11712). The experiment can be described thus: Cytochrome P450 family 2 subfamily C member 9 (CYP2C9) small molecule antagonists: luciferase biochemical (cell-free) qHTS assay (AID 1645842; active = well fitted curve in the direction sought with a large enough effect in the repeat runs; an effect the other way counts as inactive or inconclusive; also: nearly all actives have a fitted effect of over 55% in size; also: potency is read from the fitted curve at half-maximal effect). A digest of the protocol:
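Luminescence, after 20 min with luciferin detection reagent, reflected CYP2C9 turnover during a 1 h NADPH-driven reaction at 37C. Enzyme-substrate mix contained 0.4% bovine serum albumin and was preincubated with compound 10 min at room temperature.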

A short description of experiment [7]: Primary qHTS for inhibitors of nuclear receptor binding SET domain protein 2 (NSD2) in an isogenic RCH-ACV NSD2 p.E1099K mutant (9B) (AID 1645876). Also: nearly all actives have a fitted effect of over 70% in size. Also: potency is read from the fitted curve at half-maximal effect.
Experiment [8] can be described thus: Primary qHTS for inhibitors of nuclear receptor binding SET domain protein 2 (NSD2) in an RCH-ACV wild type WT cells (2C) (AID 1645877). Also: potency is read from the fitted curve at half-maximal effect; nearly all actives have a fitted effect of over 70% in size.
A short description of experiment [9]: Validation qHTS assay for inhibitors of Activation Induced Cytidine Deaminase (AID): UDG Counterscreen signal (AID 1347427). A digest of the protocol:
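Counterscreen read of UDG activity (2 U/mL, 4/3x) in the FRET deamination format with AID (1 uM, 4/3x), DJC20/DJC23 substrates (250 nM, 4x), 4 h at room temperature. NaOH stop, fluorescence at 560 ex/665 em.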

Experiment [10] deals with Single-stranded DNA cytosine deaminase (Homo sapiens) (UniProt Q9GZX7). The experiment can be described thus: Validation qHTS assay for inhibitors of Activation Induced Cytidine Deaminase (AID): AID signal (AID 1347429). In short, it runs like this:
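In this coupled qHTS, AID deaminates a FRET-labelled ssDNA substrate in the presence of UDG over 4 hr at room temperature. Compounds span up to 114 uM final.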

Experiment [11] has as its target Calcium and integrin-binding protein 1 (Homo sapiens) (UniProt Q99828). The experiment can be described thus: Validation qHTS for Identification of Calcium Integrin Binding protein 1 (CIB1) Competitor (AID 1508618). In short, it runs like this: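 In this qHTS validation, the LOPAC set (up to 114 uM) was tested for blocking CIB1 binding to a fluorescein-tagged alphaIIb peptide, with FP detection at 480/540 nm.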

In another experiment the target is Papain (Carica papaya) (UniProt P00784). The experiment can be described thus: Primary qHTS assay for inhibitors of the protease papain (AID 1645873).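 Also: papain turnover of Z-FR-AMC read as the AMC fluorescence gain over 10 min; series mostly up to about 50 µM.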
The target of experiment [12] is Calcium and integrin-binding protein 1 (Homo sapiens) (UniProt Q99828). Nature of the experiment: Confirmatory qHTS for Identification of Calcium Integrin Binding Protein 1 (CIB1) Competitor (AID 1508617). Also: nearly all actives have a fitted effect of over 65% in size. A digest of the protocol:
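Binding competition between test compounds and fluorescent alphaIIb peptide for 1 uM CIB1-GST is monitored by FP at 480/540 nm. Final compound range is up to 114 uM; unlabeled peptide serves as reference competitor.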

Experiment [13] in a line: Confirmatory qHTS for small molecule stabilizers of the endoplasmic reticulum resident proteome: Secreted ER Calcium Modulated Protein (SERCaMP) assay (AID 1508628). Also: nearly all actives have a fitted effect of over 40% in size. Also: potency is read from the fitted curve at half-maximal effect. In short, it runs like this:
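We seeded SH-SY5Y-GLuc-SERCaMP cells, added compounds (three concentrations in the primary run, eleven up to 76.6 uM in confirmation), incubated 16 h, depleted ER calcium with thapsigargin, and read luciferase 4 h later.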

Experiment [14] in a line: Counterscreen qHTS for small molecule stabilizers of the endoplasmic reticulum resident proteome: GLuc-NoTag assay (AID 1508627). Also: potency is read from the fitted curve at half-maximal effect. In short, it runs like this:
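SH-SY5Y cells stably expressing constitutively secreted GLuc (no SERCaMP tag) were pre-incubated 5 h, treated with compound for 19 h, then 100 nM thapsigargin for 4 h at 37C; medium GLuc read by coelenterazine luminescence.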
Background: A counterscreen serves to expose hits that act by an unwanted route or on another target.

Chain of Calcium and integrin-binding protein 1 (Homo sapiens) (Q99828 whole entry, looked up): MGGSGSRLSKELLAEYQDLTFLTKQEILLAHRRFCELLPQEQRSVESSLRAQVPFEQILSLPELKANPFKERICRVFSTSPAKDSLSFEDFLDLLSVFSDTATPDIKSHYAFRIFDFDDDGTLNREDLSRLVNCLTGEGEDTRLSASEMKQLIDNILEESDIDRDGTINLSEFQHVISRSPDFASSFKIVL
Chain of Cytochrome P450 2D6 (Homo sapiens) (P10635 whole entry, looked up): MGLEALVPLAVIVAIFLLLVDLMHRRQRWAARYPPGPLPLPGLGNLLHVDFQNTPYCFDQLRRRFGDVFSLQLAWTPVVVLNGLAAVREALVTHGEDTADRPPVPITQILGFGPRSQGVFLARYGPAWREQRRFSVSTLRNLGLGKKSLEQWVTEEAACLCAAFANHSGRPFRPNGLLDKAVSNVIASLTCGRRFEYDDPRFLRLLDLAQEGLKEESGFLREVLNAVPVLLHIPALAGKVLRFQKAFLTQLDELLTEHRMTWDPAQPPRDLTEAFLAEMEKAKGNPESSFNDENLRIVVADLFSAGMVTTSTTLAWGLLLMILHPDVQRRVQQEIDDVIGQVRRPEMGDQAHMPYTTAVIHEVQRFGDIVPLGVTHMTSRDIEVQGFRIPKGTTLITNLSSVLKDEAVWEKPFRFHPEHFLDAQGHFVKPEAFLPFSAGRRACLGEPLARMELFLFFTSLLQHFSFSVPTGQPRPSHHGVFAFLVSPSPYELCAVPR
Chain of Cytochrome P450 2C9 (Homo sapiens) (P11712 whole entry, looked up): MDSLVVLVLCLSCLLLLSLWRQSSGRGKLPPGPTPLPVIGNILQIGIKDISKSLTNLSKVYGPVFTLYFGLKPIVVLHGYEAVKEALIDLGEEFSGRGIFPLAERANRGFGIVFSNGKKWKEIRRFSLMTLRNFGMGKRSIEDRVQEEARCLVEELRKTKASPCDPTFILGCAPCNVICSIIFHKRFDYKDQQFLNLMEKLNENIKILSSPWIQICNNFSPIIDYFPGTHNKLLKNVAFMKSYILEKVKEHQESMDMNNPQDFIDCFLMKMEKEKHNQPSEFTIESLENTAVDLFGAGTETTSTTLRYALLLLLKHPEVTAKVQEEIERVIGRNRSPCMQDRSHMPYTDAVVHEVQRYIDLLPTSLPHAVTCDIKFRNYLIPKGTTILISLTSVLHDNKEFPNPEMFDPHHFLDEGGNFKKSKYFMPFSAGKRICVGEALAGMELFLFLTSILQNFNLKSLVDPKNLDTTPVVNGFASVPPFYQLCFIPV
Chain of Single-stranded DNA cytosine deaminase (Homo sapiens) (Q9GZX7 whole entry, looked up): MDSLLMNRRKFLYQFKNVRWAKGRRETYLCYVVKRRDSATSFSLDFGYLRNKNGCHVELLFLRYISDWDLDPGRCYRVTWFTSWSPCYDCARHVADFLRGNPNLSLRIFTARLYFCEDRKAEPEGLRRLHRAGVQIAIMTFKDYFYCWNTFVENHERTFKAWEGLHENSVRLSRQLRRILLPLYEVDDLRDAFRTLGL
Chain of Papain (Carica papaya) (P00784 whole entry, looked up): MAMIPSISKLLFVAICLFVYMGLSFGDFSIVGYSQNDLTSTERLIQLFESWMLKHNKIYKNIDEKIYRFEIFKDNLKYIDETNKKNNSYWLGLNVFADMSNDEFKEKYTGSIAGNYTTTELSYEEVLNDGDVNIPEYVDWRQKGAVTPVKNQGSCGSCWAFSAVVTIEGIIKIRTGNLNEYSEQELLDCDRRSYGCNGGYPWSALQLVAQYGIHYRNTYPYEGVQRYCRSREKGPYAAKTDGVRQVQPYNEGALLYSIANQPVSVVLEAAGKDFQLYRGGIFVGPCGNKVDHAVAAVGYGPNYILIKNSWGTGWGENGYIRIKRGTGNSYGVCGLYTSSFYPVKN

For `CCOC(=O)N1CCN([N+]([O-])=NOc2cc(ON=[N+]([O-])N3CCN(C(=O)OCC)CC3)c([N+](=O)[O-])cc2[N+](=O)[O-])CC1`, in experiment [1], the Potency entry was “inactive”.
For `COc1ccnc(CS(=O)c2nc3ccc(OC(F)F)cc3[nH]2)c1OC` (centres undefined), the outcome in experiment [2] and in [4] was inactive. Further, the Potency result in [1] and in experiment [3] was “inactive” each time. Besides, the Potency in [5] was 5.49 µM (active) and 16.9 µM (active); in [6] it was 27.5 µM (active) and 21.3 µM (active); in experiment [7], 15 µM (active) and 18.6 µM (active); in experiment [8], 15 µM (active) and 18.6 µM (active).
With `CO[C@H]1O[C@@H]2O[C@@]3(C)CC[C@@H]4[C@@H](C)CC[C@@H]([C@H]1C)[C@@]24OO3`, the Potency result in experiment [1] was “inactive”.
On to `C=CCc1cccc(C=NNC(=O)CN2CCN(Cc3ccccc3)CC2)c1O`, for which the call (in experiment [9]; in [10]; in experiment [11]; with Papain (Carica papaya)) was inactive. The Potency entry in experiment [1] and in experiment [3] was “inactive” each time.
Consider `C[C@]12CCC3=C4CCC(=O)C=C4CC[C@@H]3[C@H]1CC[C@@]2(O)CC#N`, for which the Potency result in experiment [1] is “inactive”.
Regarding `Cc1nc(C(=O)NCC(=O)O)c(O)c2ccc(Oc3ccccc3)cc12`, the Potency result in [12], in experiment [5], in [6] and in experiment [7] was “inactive” each time.
In the case of `CN(C(Cc1ccc(OS(=O)(=O)c2cccc3cnccc23)cc1)C(=O)N1CCN(c2ccccc2)CC1)S(=O)(=O)c1cccc2cnccc12` (centres undefined), the Potency result in experiment [1] and in [13] was “inactive” throughout. Besides, the Potency in [3] is 11.9 µM (active); in experiment [7] it was 7.31 µM (active); in experiment [8], 6.51 µM (active).
In the case of `CC(C)C[C@H](NC(=O)c1cc2ccccc2s1)C(=O)N1CCN(C(=O)[C@H](CO)NS(=O)(=O)c2ccc(Cl)cc2Cl)CC1`, the Potency result in experiment [1] is “inactive”. Besides, the Potency in experiment [14] is 44.7 µM (active); in experiment [13] it was 15.8 µM (active); in experiment [3], 23.7 µM (active); in [7], 23.5 µM (active); in [8], 20.9 µM (active).
As for `N=C1SC(=Cc2ccc(-c3ccc4c(c3)C(=O)NC4=O)o2)C(=O)N1c1ccc(Br)cc1`, the Potency entry in [1] is “inactive”.
Take `C=C1c2cccc(O)c2C(O)=C2C(=O)[C@@]3(O)C(O)=C(C(N)=O)C(=O)[C@@H](N(C)C)[C@@H]3[C@@H](O)[C@H]12`: the Potency result in [1] and in experiment [3] was “inactive” in each case.
As to `O=c1[nH]c(=O)n([C@H]2C[C@@H](O)[C@@H](CO)O2)cc1I`, the Potency result in [1] is “inactive”.
Regarding `CC1(C)C(N(O)C(=O)Nc2ccc(Cl)cc2)N(c2ccc(Cl)cc2)C(=O)N1CC(=O)NN=CC=Cc1ccc([N+](=O)[O-])o1` (centres undefined), the Potency result in [1] and in [3] was “inactive” each time.
With `CN[C@@H]1[C@@H](O)[C@@H](O[C@@H]2[C@@H](O)[C@H](O[C@H]3O[C@H](CN)[C@@H](O)[C@H](O)[C@@H]3O)[C@@H](N)C[C@@H]2NC(=O)[C@@H](O)CN)OC[C@]1(C)O`, in experiment [1], the Potency result is “inactive”.
